Laboratory results published in PubChem BioAssay (NCI).
About 83,000 compounds went through this panel and 20% of them were active in at least one assay; those are over-represented in the sample as a whole.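 Compound tested at a single concentration for 48 hours in 96-well plates; a percent growth value below 10 was scored as active.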 Unmarked numbers belong to inactive results. The source made the active and inactive calls.

Legend:
Experiment in all cases: NCI-60 one-dose screen, 48 h (100 = growth as untreated, 0 = no growth, -100 = all killed)
Conditions in all cases: 10 µM unless noted
SR leukemia = system: SR leukemia
RPMI-8226 leukemia = system: RPMI-8226 leukemia
OVCAR-8 ovarian = system: OVCAR-8 ovarian
OVCAR-5 ovarian = system: OVCAR-5 ovarian
OVCAR-4 ovarian = system: OVCAR-4 ovarian
SK-OV-3 ovarian = system: SK-OV-3 ovarian
IGROV1 ovarian = system: IGROV1 ovarian
OVCAR-3 ovarian = system: OVCAR-3 ovarian
HS 578T breast = system: HS 578T breast
NCI/ADR-RES ovarian = system: NCI/ADR-RES ovarian
T-47D breast = system: T-47D breast
BT-549 breast = system: BT-549 breast
MDA-MB-435 melanoma = system: MDA-MB-435 melanoma
SW-620 colon = system: SW-620 colon
MCF7 breast = system: MCF7 breast
HCT-116 colon = system: HCT-116 colon
HCC-2998 colon = system: HCC-2998 colon
KM12 colon = system: KM12 colon

Row | SMILES | growth (SR leukemia) | growth (RPMI-8226 leukemia) | growth (OVCAR-8 ovarian) | growth (OVCAR-5 ovarian) | growth (OVCAR-4 ovarian) | growth (SK-OV-3 ovarian) | growth (IGROV1 ovarian) | growth (OVCAR-3 ovarian) | growth (HS 578T breast) | growth (NCI/ADR-RES ovarian) | growth (T-47D breast) | growth (BT-549 breast) | growth (MDA-MB-435 melanoma) | growth (SW-620 colon) | growth (MCF7 breast) | growth (HCT-116 colon) | growth (HCC-2998 colon) | growth (KM12 colon)
1 | N#CSCc1cc(Cl)c(CSC#N)cc1Cl | 10.8% | 48.6% | 94.9% | 82.9% | 80.5% | 101% | 84.7% | 71.3% | 82.3% | 84.5% | 90% | 39.7% | 34.9% | 20.6% | 24.5% | 34.7% | 97% | 85.5%
2 | COc1cc(/C=C2\CN(S(=O)(=O)c3ccc(C)cc3)C/C(=C\c3cc(CN4CCCC4)c(O)c(OC)c3)C2=O)cc(CN2CCCC2)c1O | -19.4% (active) | -34.6% (active) | 8.04% (active) | -2.7% (active) | 12.1% | 33.9% | -20.1% (active) | -27.8% (active) | 9.95% (active) | 77.8% | 40% | 12.7% | -76.8% (active) | -68.1% (active) | -25.5% (active) | -91.7% (active) | -89.5% (active) | -63.9% (active)
3 | COc1cc2c(cc1OC)CC[N+](CCC[N+](C)(C)C)=C2 | 89.8% | 103% | 110% | 91.5% | 99% | 92.9% | 99.6% | 108% | 111% | 102% | 103% | 92.8% | 103% | 113% | 95.1% | 95.2% | 89.5% | 103%
4 | CCOC(=O)c1ccc2c(c1)c1c(C)c3cnccc3c(C)c1n2C | 14.9% | -29.7% (active) | -21.5% (active) | -46.7% (active) | -14.8% (active) | -21.4% (active) | -62.7% (active) | -47.5% (active) | -27.6% (active) | -33.1% (active) | -23.1% (active) | -54% (active) | -65.8% (active) | -7.3% (active) | -28.9% (active) | -85.2% (active) | -70.7% (active) | -7.02% (active)
5 | Cc1ccc(S(=O)(=O)N(CCC(=O)O)c2ccccc2)cc1 | 99.3% | 93.2% | 101% | 111% | 114% | 105% | 123% | 110% | 121% | 110% | 100% | 93.2% | 107% | 104% | 91.8% | 95.1% | 112% | 98.9%
6 | Cc1ccccc1NC(=O)Cn1cc(CN2CCN(c3ccnc4cc(Cl)ccc34)CC2)nn1 | 86.8% | 79.7% | 103% | 103% | 94% | 95.6% | 99.8% | 105% | 85.5% | 99.1% | 92.4% | 93.4% | 99.4% | 94.2% | 93.9% | 100% | 93.3% | 91.5%
7 | COc1cccc(/C=C2\CCc3ccccc3C2=O)c1 | 21% | 6.5% (active) | 92.5% | 85.9% | 88.5% | 86.5% | 80.7% | 89.5% | 87.4% | 71.4% | 75.3% | 86.4% | 58.2% | 52.1% | 27.5% | 53.4% | 94.7% | 64%
8 | CCCc1cc(CCC)n2nc(N)nc2n1 | 109% | 104% | 106% | 98.8% | 116% | 105% | 126% | 121% | 103% | 109% | 110% | 92.9% | 110% | 109% | 95.6% | 103% | 98.1% | 108%
9 | c1ccc2cc(Cn3cc[n+](Cc4ccc5ccccc5c4)c3)ccc2c1 | 22.3% | -0.408% (active) | 10.9% | 43% | 0.592% (active) | 33.2% | -2.69% (active) | 14.5% | 58.8% | 99.5% | -5.37% (active) | 2.35% (active) | 7.71% (active) | 58% | 37.2% | 41% | 26.5% | -1.63% (active)
10 | CCN1C(=O)N(CC)C2C1NC(=S)N2/N=C/C=C/c1cccs1 (stereo not drawn) | 17.8% | 25.4% | 17.2% | 33% | 57.3% | 43.7% | 24.5% | 2.01% (active) | 16.5% | 4.47% (active) | 66.4% | 24.1% | -26.9% (active) | 25.5% | 18.3% | 15.1% | 16.4% | 18.5%
11 | c1ccc2c(-c3cnn4cc(-c5ccc(N6CCNCC6)cc5)cnc34)ccnc2c1 | -19.1% (active) | -52.8% (active) | -46.9% (active) | -85.3% (active) | -65.8% (active) | -86.4% (active) | -79.7% (active) | -83.2% (active) | -68.7% (active) | -42.5% (active) | -45.9% (active) | -80.9% (active) | -99.4% (active) | -52.3% (active) | -64.1% (active) | -98.4% (active) | -63.8% (active) | -72.7% (active)
12 | N#Cc1c(-c2ccc(Cl)cc2)nc(NN=Cc2cccc(Cl)c2)nc1N1CCOCC1 | 8.74% (active) | 65.1% | 96.7% | 103% | 94.3% | 111% | 75.2% | 87.4% | 96.6% | 89.2% | 76.6% | 93.6% | 92% | 53.3% | 85.9% | 70.8% | 105% | 84%
13 | COc1ccc(C2=C/C(=C\c3ccccc3O)C(=O)N2Cc2ccccc2)cc1 | 45.2% | 63% | 70.9% | 111% | 92.6% | 73.8% | 77.5% | 92.9% | 74.8% | 79.9% | 68.9% | 70.4% | -4.21% (active) | 92.2% | 62.8% | 72.5% | 107% | 70.3%
14 | O=C(Nc1ncc(Cc2ccccc2)s1)c1cc(-c2ccccc2)nc2ccccc12 | 105% | 95.7% | 98.4% | 98.6% | 108% | 96.7% | 87.3% | 104% | 92.6% | 87.8% | 91.7% | 99.3% | 104% | 96.2% | 91.1% | 95.3% | 99.2% | 105%
15 | N#Cc1nn(-c2ccccn2)c(N)c1C#N | 86.2% | 110% | 106% | 97.5% | 105% | 91.5% | 108% | 114% | 105% | 104% | 84.1% | 98.3% | 101% | 115% | 99.8% | 87.7% | 106% | 101%
16 | O=C1c2c(c3c4cc(F)ccc4oc3c3[nH]c4ccccc4c23)C(=O)N1O | 9.66% (active) | 26.2% | 50.8% | 100% | 61.4% | 55.7% | 25.6% | 25.5% | 65.2% | 45.6% | 5.76% (active) | 44.8% | 48.9% | 31.6% | 17.3% | 23.4% | 70.3% | 39.5%
